# Reference: PubChem BioAssay AID2783 (National Center for Advancing Translational Sciences (NCATS), 2010)
# Results filed as inconclusive are left out. Active and inactive are the calls of the source. The call rests on the fitted dose curve; in most records, active means well fitted inhibition curve with a large enough effect in the polarisation, with a control signal flat (not every such curve was filed as active); inconclusive means small, poorly fitted or top-dose-only effect, or effect the other way, or a change in a side signal; inactive means no such curve, though single readings can be large or run the other way; the % refers to the polarisation.
# Molecular target: Histone-lysine N-methyltransferase 2A (Homo sapiens) (UniProt Q03164)
# Assay: Confirmation of Inhibitors Targeting the Menin-MLL Interaction in MLL Related Leukemias: Competition With Fluorescein Labeled MLL-derived Peptide
# Settings: Fluorescence polarization, fluorescein-MLL peptide displacement from menin
# Source text: qHTS Assay for Inhibitors Targeting the Menin-MLL Interaction in MLL Related Leukemias
# NIH Chemical Genomics Center [NCGC]
# NIH Molecular Libraries Probe Centers Network [MLPCN]
# Assay Submitter (PI): Jolanta Grembecka, Tomasz Cierpicki, University of Virginia
# Translocations of the MLL (Mixed Lineage Leukemia) gene are frequently found in human leukemias affecting both children and adults. Fusion of MLL to one of more than 60 genes results in generation of oncogenic proteins upregulating Hox genes, which are vital to blood cell development. Patients harboring fusion of the MLL gene suffer from aggressive leukemias and respond poorly to available therapies. All of the oncogenic fusion proteins have a preserved N-terminal fragment of MLL that has been identified to interact with menin. It has been recently discovered that association with menin is critical to the leukemogenic activity of the MLL fusion oncoproteins. Selective targeting of the menin-MLL interaction could provide an attractive therapeutic approach to develop novel drugs for MLL-related leukemias. Small molecules blocking the menin-MLL interaction should reverse the oncogenic potential of MLL fusion proteins.
# We have developed and optimized a fluorescence polarization-based assay for the identification of Menin-MLL inhibitors. […]
# 5. Read fluorescence polarization for each label using the PerkinElmer Envision. […]
# Potency means the concentration at half of the fitted maximal effect.
# Histone-lysine N-methyltransferase 2A (Homo sapiens), sequence (Q03164 whole entry, looked up): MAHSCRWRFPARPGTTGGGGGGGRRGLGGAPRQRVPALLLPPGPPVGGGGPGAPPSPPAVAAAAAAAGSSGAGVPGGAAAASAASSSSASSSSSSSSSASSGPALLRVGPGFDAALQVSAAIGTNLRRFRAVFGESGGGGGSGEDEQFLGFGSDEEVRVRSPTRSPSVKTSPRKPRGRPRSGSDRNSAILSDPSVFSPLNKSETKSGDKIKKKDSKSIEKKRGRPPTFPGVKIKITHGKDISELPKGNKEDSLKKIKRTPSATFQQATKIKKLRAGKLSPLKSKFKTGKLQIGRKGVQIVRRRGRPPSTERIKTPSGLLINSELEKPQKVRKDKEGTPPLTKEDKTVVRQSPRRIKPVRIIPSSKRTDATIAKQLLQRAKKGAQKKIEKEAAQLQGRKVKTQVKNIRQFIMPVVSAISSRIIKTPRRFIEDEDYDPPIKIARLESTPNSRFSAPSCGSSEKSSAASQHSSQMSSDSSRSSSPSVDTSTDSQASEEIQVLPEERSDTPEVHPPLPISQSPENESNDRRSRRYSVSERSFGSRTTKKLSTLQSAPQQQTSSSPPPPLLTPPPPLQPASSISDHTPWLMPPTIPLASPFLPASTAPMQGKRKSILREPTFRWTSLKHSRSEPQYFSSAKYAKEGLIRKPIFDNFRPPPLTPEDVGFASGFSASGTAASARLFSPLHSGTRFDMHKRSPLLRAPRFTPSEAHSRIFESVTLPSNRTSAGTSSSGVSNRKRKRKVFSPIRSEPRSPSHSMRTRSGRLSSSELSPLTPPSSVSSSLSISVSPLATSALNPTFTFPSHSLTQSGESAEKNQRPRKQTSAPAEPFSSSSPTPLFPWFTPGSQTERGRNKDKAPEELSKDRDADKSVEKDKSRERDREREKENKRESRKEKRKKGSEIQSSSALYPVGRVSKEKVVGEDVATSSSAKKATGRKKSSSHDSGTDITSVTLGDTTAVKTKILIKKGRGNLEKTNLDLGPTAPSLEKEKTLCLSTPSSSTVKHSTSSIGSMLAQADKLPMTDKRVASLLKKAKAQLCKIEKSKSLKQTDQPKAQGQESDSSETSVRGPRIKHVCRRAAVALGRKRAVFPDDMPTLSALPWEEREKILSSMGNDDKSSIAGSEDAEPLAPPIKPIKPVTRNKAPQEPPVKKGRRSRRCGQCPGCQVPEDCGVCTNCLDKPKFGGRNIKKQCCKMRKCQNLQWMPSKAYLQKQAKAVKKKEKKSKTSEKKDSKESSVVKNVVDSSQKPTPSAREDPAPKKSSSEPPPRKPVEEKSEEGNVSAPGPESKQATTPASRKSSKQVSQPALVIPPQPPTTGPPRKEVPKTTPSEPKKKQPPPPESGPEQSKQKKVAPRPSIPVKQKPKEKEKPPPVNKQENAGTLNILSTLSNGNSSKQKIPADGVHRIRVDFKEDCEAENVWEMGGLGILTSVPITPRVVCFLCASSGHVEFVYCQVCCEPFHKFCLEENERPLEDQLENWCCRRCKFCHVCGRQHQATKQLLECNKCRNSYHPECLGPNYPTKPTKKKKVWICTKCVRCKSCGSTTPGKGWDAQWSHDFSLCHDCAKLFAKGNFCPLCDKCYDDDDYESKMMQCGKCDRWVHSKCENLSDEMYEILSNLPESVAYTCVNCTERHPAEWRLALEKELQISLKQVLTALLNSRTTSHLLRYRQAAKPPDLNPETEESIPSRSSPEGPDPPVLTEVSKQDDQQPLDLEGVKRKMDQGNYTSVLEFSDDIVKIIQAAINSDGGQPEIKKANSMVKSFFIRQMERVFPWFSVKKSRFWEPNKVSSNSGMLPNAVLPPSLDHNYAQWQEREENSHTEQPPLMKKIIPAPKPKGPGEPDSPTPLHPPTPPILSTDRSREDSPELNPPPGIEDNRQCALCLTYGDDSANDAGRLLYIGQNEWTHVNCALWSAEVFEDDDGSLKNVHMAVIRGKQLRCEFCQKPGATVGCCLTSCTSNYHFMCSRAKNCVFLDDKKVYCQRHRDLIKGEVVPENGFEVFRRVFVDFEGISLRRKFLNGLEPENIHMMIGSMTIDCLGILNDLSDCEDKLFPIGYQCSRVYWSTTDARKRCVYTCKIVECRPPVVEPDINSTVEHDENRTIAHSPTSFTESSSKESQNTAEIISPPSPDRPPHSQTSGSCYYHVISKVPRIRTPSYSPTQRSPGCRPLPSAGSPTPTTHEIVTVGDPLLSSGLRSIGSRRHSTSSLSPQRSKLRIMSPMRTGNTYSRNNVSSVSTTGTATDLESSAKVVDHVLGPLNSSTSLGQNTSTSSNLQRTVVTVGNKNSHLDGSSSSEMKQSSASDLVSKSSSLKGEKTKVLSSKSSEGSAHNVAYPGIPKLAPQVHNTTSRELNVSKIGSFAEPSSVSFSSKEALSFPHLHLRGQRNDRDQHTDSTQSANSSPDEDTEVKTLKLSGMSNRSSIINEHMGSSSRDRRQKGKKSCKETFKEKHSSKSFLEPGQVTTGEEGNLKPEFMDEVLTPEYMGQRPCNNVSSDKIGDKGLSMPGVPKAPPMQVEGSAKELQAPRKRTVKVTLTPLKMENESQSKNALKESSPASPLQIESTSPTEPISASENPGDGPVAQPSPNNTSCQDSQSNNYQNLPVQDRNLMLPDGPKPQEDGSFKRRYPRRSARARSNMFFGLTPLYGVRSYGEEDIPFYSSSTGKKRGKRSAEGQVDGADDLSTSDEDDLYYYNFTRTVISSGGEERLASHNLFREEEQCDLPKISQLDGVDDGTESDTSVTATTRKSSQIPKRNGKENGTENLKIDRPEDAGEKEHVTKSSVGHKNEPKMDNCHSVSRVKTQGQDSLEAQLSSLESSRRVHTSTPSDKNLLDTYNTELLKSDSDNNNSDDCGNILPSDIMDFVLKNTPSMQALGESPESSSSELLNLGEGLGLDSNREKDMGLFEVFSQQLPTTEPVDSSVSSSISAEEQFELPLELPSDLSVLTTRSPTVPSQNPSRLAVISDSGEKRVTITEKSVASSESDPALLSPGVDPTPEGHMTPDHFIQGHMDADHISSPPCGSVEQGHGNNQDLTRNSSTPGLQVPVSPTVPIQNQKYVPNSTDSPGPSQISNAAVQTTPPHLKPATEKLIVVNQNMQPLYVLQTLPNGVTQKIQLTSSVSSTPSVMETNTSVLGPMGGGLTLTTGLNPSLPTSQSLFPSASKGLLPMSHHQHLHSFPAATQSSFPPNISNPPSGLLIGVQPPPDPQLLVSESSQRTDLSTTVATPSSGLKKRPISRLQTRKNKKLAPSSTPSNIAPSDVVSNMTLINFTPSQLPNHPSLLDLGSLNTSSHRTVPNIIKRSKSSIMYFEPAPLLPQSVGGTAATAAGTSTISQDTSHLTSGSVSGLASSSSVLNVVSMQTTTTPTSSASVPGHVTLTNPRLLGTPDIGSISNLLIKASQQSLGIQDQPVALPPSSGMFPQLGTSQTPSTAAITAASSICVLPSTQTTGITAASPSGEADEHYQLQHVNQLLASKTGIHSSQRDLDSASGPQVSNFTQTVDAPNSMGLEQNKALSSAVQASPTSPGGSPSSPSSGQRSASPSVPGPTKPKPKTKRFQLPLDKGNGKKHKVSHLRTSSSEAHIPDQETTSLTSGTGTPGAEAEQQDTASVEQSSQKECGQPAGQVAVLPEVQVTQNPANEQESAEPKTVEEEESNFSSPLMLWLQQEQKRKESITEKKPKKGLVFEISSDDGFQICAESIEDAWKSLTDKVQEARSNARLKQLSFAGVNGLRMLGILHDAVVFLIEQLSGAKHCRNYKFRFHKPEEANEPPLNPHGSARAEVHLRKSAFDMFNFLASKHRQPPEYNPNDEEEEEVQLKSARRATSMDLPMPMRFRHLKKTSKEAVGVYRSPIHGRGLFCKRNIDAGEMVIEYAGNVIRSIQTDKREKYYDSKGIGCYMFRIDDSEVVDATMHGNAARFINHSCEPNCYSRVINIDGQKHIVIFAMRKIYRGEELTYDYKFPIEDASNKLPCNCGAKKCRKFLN
compound,measurement,value
c1cc2cc(c1)C[n+]1ccc(c3ccccc31)NCc1ccc(cc1)CNc1cc[n+](c3ccccc13)C2,Potency,126 µM (active)
